# VP16 counter – Gal4-VP16 reporter inhibition counter-screen; Drosophila S2 Gal4-VP16 UAS-luciferase, luminescence, 20 h; 3.5% of 310,000 active; Potency, µM (highest dose often 53.6 µM), for inactives: at the highest dose activity, negative = inhibition, actives largely listed as inhibitors;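 note: Gal4-VP16 expression switched on by copper sulfate through the metallothionein promoter; % is set by controls: 0 for no effect and ±100 for the full control effect; nearly all actives have a fitted effect of over 50% in size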
# SW480 rerep – induces DNA re-replication in SW480 colon adenocarcinoma cells | SW480 DNA re-replication, Hoechst DNA content imaging, 48 h | Potency, µM (top dose mostly 46.1 µM), without a hit: at the top dose re-replication activation, usual class: activators | 1.8% of 340,000 active; note: % of control where 0% means no effect; nearly all actives have a fitted effect of over 55% in size
#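 Image-based read-out: total Hoechst fluorescence of nuclei (405 nm excitation, 500-530 nm emission), with hits raising the fraction of high-intensity nuclei. SW480 colon cells incubated 48 hr with compounds at 37 C.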
# MCF10A rereplic – DNA re-replication induction in MCF 10a cells. MCF 10A DNA re-replication, Hoechst nuclear intensity, 48 h. Potency, µM (titrated, usually from 46.1 µM), for inactives: at the highest dose activity, positive = re-replication, most hits filed as activators. 2.9% of 350,000 active. AID 624296; note: % of control where 0% means no effect; nearly all actives have a fitted effect of over 50% in size
# KB-3-1 cytotox – kills parental KB-3-1 adenocarcinoma cells; Potency, µM (doses to about 46.1 µM), most hits filed as cytotoxic; AID 1347075; 1.4% of 400,000 active; KB-3-1 viability, CellTiter-Glo ATP luminescence, 72 h; note: % is set by controls: 0 for no effect and ±100 for the full control effect; nearly all actives have a fitted effect of over 60% in size
#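 72 h, 37 °C compound treatment of KB-3-1 parental cells; CellTiter-Glo added, 10 min, luminescence read. Data corrected against DMSO-only plates and normalized before curve fitting.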
# KB-V1 MDR tox – KB-V1 MDR subline cytotoxicity; Potency, µM (highest dose often 46.1 µM), actives largely listed as cytotoxic; AID 1347076; KB-V1 MDR cells viability, CellTiter-Glo, 72 h; 3.4% of 400,000 active; note: % is set by controls: 0 for no effect and ±100 for the full control effect; nearly all actives have a fitted effect of over 60% in size
#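 In this primary screen, KB-V1 cells overexpressing P-gp are incubated with library compounds (lowest to highest concentration) for 72 h at 37 degrees C before a luminescent ATP viability read.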
# RORg inh – blocks mouse ROR gamma transcriptional activity. AID 2551. Drosophila S2 Gal4-RORgamma UAS-luciferase reporter, 20 h. 5.4% of 310,000 active. P51450. Potency, µM (top dose mostly 53.6 µM), for the others: top-dose activity change, negative = inhibition, hits mostly inhibitors; note: % is set by controls: 0 for no effect and ±100 for the full control effect; nearly all actives have a fitted effect of over 60% in size
# Target sequence (P51450 whole entry, looked up, the tested form may be a part): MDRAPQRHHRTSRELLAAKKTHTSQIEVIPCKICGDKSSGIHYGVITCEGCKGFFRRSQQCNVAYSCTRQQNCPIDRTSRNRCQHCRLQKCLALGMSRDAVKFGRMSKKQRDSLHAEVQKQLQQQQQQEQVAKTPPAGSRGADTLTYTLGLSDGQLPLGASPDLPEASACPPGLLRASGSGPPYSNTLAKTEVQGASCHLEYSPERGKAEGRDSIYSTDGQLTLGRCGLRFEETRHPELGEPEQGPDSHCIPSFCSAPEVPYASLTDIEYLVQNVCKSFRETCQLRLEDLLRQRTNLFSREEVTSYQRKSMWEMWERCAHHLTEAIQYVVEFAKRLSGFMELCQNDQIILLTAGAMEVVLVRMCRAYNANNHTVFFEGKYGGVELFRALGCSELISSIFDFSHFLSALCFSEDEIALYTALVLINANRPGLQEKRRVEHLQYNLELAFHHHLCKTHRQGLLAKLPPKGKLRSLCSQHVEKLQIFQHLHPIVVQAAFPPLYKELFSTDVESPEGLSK
#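 Compounds are pin-transferred onto Drosophila Schneider cells expressing a copper-inducible Gal4–ROR gamma transactivation domain fusion. After 1 hr, copper sulfate is added to 700 uM final; luciferase is read 20 hr later.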
# The depositor's hits bear a star; i = inactive; u = inconclusive; x = no result shown; ! = not active in a repeat; [ ] = dose if it differs, or a comment. An excerpt weighted towards active compounds, which were near 10% of everything screened. Calls come from the whole dose curve; as a rule, active = well fitted curve in the direction sought with a large enough effect; inconclusive = small, poorly fitted or top-dose-only effect, or another doubt; inactive = no such curve, though single readings can be large; an effect the other way counts as inactive or inconclusive. Potency is the fitted concentration of half-maximal effect.
SMILES,VP16 counter,SW480 rerep,MCF10A rereplic,KB-3-1 cytotox,KB-V1 MDR tox,RORg inh
CSc1ccc(Cn2c(C)c(C(=O)NCc3ccc(C(C)C)cc3)sc2=O)cc1,x,x,x,18µM*,16µM*,x
ClC(Cl)c1nnc(-c2ccccc2)c(-c2c[nH]c3ccccc23)n1,2%,1%,26µM*,i,u,2%
O=C(N/N=C/c1coc2ccc(Cl)cc2c1=O)c1cc(O)cc(O)c1,-4%,-1%,7%,i,i,-44%
CCN(CC)c1ncnc2c1cnn2-c1cc(Cl)ccc1C,x,x,x,i,i,x
Cc1cc(Br)cn2c(Cc3cccc(F)c3)c(-c3ccc(C#N)cc3)nc12,x,x,x,u,i,x
COC1=C(N)C(=O)c2nc(C)ccc2C1=O,x,u,11%,4.6µM*,u,x
O=C(CNC(=S)NC(=O)c1cccc([N+](=O)[O-])c1)c1ccccc1,13µM*,2%,32%,i,i,7.1µM*
COc1ccccc1CNS(=O)(=O)c1c(C)nc2sc(C)cn2c1=O,x,x,x,i,i,x
Fc1cccc(/C=N/n2c(C3CCCCC3)n[nH]c2=S)c1,8.9µM*,-14%,15%,i,u,4µM*
Cc1cc(C)cc(-n2c(C)cc(C(=O)C(=O)Nc3ccccc3F)c2C)c1,x,x,x,i,i,x
CCC(=O)Oc1ccc(C/C(=N\O)c2ccc(O)cc2O)o1,u,u,15µM*,i,i,2.2µM*
CCCCC[C@@H](C)N1C[C@@H](COCc2ccccc2)Oc2cc(N3CC[C@@H](O)C3)ccc2S1(=O)=O,x,x,x,u,i,x
Oc1ccc(CNc2ccccc2F)c2cccnc12,u,u,u,21µM*!,u,10µM*
C#CCn1cc(/C=N/NC(=O)c2cc3ccccc3o2)c2ccccc21,u,u,u,i,u,18µM*
CC(=O)Oc1c(C)c2c3c(c1OC(C)=O)[C@@H](C)CC[C@@H]3[C@@H](C)C[C@H]2C=C(C)C,x,6%,26µM*,i,u,x
C=CCn1c(N2CCCCCC2)nc2c1c(=O)n(C)c(=O)n2C,2%,-9%,0%,i,16µM*,25%
O=C(CN1CCN(c2nc(-c3ccccc3)cs2)CC1)NNC(=O)c1ccc(Br)cc1,1%,7%,9%,i,i,-9%
COc1ccccc1NC(=O)C1C2C=CC(C2)C1C(=O)NCc1cccnc1 (stereo not given),4%,-13%,4.6µM*,i,i,-17%
COC(=O)C(C)CCCC(C)CCCC(C)CCCC(C)C (stereo not given),7%,x,x,x,x,21%
O=C1CC/C=C\C[C@@H](CC(=O)N(CCO)Cc2ccccc2)C(=O)N[C@H](Cc2c[nH]c3ccccc23)CO1,x,-2%,-4%,i,i,x
CCOC(=O)Cn1nc(-c2ccc(Cl)cc2)cc1N,-4%,-18%,0%,i,i,u
CCSc1nc(-c2ccccc2)nc(C(Cl)Cl)n1,10µM*,23%,12µM*,5.2µM*,i,1.3µM*
CC(C)Cc1nc(N2CCN(C(=O)c3ccco3)CC2)c(C#N)c2c1CCC2,u,3%,21µM*,u,u,-87%
COc1ccc(NS(=O)(=O)c2cc(NC(=O)c3ccc(C)o3)ccc2N2CCCCC2)cc1,4.5µM*,2%,6%,i,i,6.3µM*
CCOC(=O)c1c(C)[nH]c(C)c1S(=O)(=O)NCC(=O)NCc1ccc(C)cc1,x,x,x,i,i,x
SMILES,VP16 counter,SW480 rerep,MCF10A rereplic,KB-3-1 cytotox,KB-V1 MDR tox,RORg inh
CCCc1ccc(Oc2coc3cc(OCC(=O)Nc4ccccc4C)ccc3c2=O)cc1,u,-3%,u,i,i,u
CCCN1C2CCCC1CC(NC(=S)Nc1cc(C)cc(C)c1)C2 (stereo not given),15%,21%,-3%,i,i,-26%
O=[N+]([O-])c1ccc(N/N=C/c2ccccc2)c(F)c1,20%,u,5.8µM*,i,u,u
Cc1ccc(C)c(N2CCN(C(=O)Cn3c(C)c4cnn(-c5ccccc5)c(=O)c4c3C)CC2)c1,x,x,x,u,i,x
Cc1ccc(C2CC(c3ccccc3)=NN2c2ccc(S(N)(=O)=O)cc2)cc1 (stereo not given),x,x,x,u,i,x
Cc1cccc(NC(=O)CSCC(=O)N(C)Cc2c(F)cccc2Cl)c1,x,-1%,u,i,i,x
CCCN(CCC)c1nc(N)nc(C#N)n1,x,x,x,i,u,x
CCOc1cc(NC(=S)NCC2CCCO2)c(OCC)cc1NC(=O)c1ccccc1C (stereo not given),u,13%,-179%[0.0737 µM],i,i,10µM*
CCc1ccccc1NC(=O)Nc1cc(C(=O)NCc2cccc(F)c2)ccc1N1CCCC1,x,x,x,i,i,x
CCOC(=O)N1CCN(c2nc3ccccc3nc2C(C#N)S(=O)(=O)c2ccc(C)cc2)CC1 (stereo not given),-1%,11%,15%,i,3.7µM*,u
COc1cccc(Nc2ncc3nc(C)c(=O)n(C[C@H]4CCCO4)c3n2)c1,3%,x,x,x,x,u
CC1CCN(C(=O)c2[nH]cnc2C(=O)N[C@@H](CCCCNC(=O)OC(C)(C)C)C(=O)OC(C)(C)C)CC1,-20%,-5%,u,i,i,-45%
O=C(Nc1ccccc1Cl)c1ccc2c(=O)n3c(nc2c1)CCC3,x,-5%,6%,i,i,x
CC(C(=O)NC(=O)NC1CCCCC1)N1CCN(c2ccc(O)cc2)CC1 (stereo not given),x,-5%,1%,i,23µM*,x
Cc1ccc(-n2nc(C(=O)N3CCN(c4ccccc4F)CC3)c(=O)n(C)c2=O)cc1,x,x,x,i,i,x
CCOC(=O)c1c(C)oc2c1c1c(c3ccccc32)OCN(Cc2cccnc2)C1,7.9µM*,-3%,18%,i,u,1.8µM*
CCc1nc2ccc(C(=O)NCCc3ccccn3)cn2c1N(C)CCC(C)C,x,x,x,i,i,x
CN(C)c1ncc2ncc(=O)n(C3CC3)c2n1,-4%,x,x,x,x,5%
CCn1nc(NC(=O)c2ccccn2)c2cc3cccc(C)c3nc21,4µM*,u,12µM*,i,i,3.2µM*
COc1cccc(C(=O)Nc2cc(S(=O)(=O)N3CCOCC3)ccc2N2CCOCC2)c1,x,-19%,-3%,i,i,x
COc1ccc(NC(=O)C(=O)NCCc2sc(-c3ccc(Cl)cc3)nc2C)cc1,x,x,x,i,i,x
COc1ccccc1NC1=C(N2CCCCC2)C(=O)c2ccccc2C1=O,u,4.6µM*,3.3µM*,2.6µM*,i,-12%

# Screening data: PubChem BioAssay, National Center for Advancing Translational Sciences (NCATS)
